From PubChem BioAssay (Tox21)
Results filed as inconclusive are left out. A call without a number means that no potency is given here. Activity calls are given as the source filed them. Calls come from the whole dose curve.

Experiment: p53 small molecule agonists, cell-based qHTS assay with human liver microsomes (AID 1963577);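 note: p53 response element beta-lactamase reporter cells with liver microsomes plus NADPH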
Summary of the method: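 Compounds act here after metabolic activation: human liver microsomes and NADPH, both at 0.5 mg/mL final, were co-added to p53RE-bla cells. Incubation ran 16 h at 37 C, followed by LiveBLAzer detection.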

Compound	Potency
Nc1ccc(N)c2ccccc12	inactive
COc1nccnc1CC(C)C	inactive
O=C(OCCc1ccccc1)c1ccccc1	inactive
CNC(=S)NN	inactive
CC(C)C[C@H](NC(=O)[C@H](Cc1ccccc1)NC(=O)c1cnccn1)B(O)O	inactive
COC(=O)Nc1nc2ccc(C(=O)C3CC3)cc2[nH]1	inactive
CCCCC(CC)COP(=O)(O)O (stereo not given)	inactive
Nc1ccc(F)cc1F	inactive
O=C(/C=C/c1ccc(O)c(O)c1)O[C@@H]1C[C@@](OC(=O)/C=C/c2ccc(O)c(O)c2)(C(=O)O)C[C@@H](O)[C@@H]1O	inactive
Cc1cc(C)c(C)c(C)c1	inactive
Nc1nc(N)c2nc(CNc3ccc(C(=O)N[C@@H](CCC(=O)O)C(=O)O)cc3)cnc2n1	inactive
Nc1ccc(-c2ccc(F)cc2)cc1	inactive
Cc1cc(CCN2CCN(c3nsc4ccccc34)CC2)cc2c1NC(=O)CC2(C)C	inactive
CC1=Nc2ccccc2C1(C)C	inactive
Cc1ccc(O)c(C(=O)c2ccccc2)c1	inactive
O=S(=O)(O)c1cc(I)c(O)c2ncccc12	inactive
C[C@]12CC[C@H]3C(=CCc4cc(O)ccc43)[C@@H]1CCC2=O	inactive
O=C(O)CCCCCCCCCC(=O)O	inactive

Compound	Potency
CC(C)c1cccc(C(C)C)c1N1C(=O)c2ccc(O)cc2C1=O	inactive
CCOc1ccc(O)cc1	inactive
CC[N+](C)(CC)CC	inactive
CCCc1ccccc1O	inactive
CCCCN(CCN(CCCC)C(=O)N1CCOCC1)C(=O)N1CCOCC1	inactive
O=C(O)CCCl	inactive
CCc1c(C)[nH]c2c1C(=O)C(CN1CCOCC1)CC2 (stereo not given)	inactive
C=CC(=O)OCCn1c(=O)n(CCOC(=O)C=C)c(=O)n(CCOC(=O)C=C)c1=O	inactive
c1csc(SSc2cccs2)c1	inactive
CC(=O)OC(OC(C)=O)c1ccc([N+](=O)[O-])o1	inactive
C=CC(=O)OCC(C)OCC(C)OCC(C)OC(=O)C=C (stereo not given)	inactive
CCOCN(C(=O)CS(=O)(=O)O)c1c(C)cccc1CC	inactive
CCCCCCNC(=O)n1cc(F)c(=O)[nH]c1=O	inactive
O=C(O)Cc1cc(I)c(Oc2cc(I)c(O)c(I)c2)c(I)c1	inactive
CC1=CCCC(C)(C)C12CCC(C)O2 (stereo not given)	inactive
CC(CN=Cc1ccccc1O)N=Cc1ccccc1O (stereo not given)	inactive
O=C1c2ccccc2-c2ccccc21	inactive
